In PubChem BioAssay (NCATS) one finds Potency data, which are given here for 13 molecules.

Each structure is given as a SMILES string. Where “and” joins values, the source holds several entries; their conditions need not be identical. Equal entries are not always repeated. Inconclusive results are not listed. Where a call stands in place of a potency, no number is given. Calls of active or inactive are those of the source. The call rests on the fitted dose curve; in most records, active means well fitted cell-killing curve with a large enough effect; inconclusive means small, poorly fitted or top-dose-only effect, or effect the other way; inactive means no such curve, though single readings can be large or run the other way.
Potency means the concentration at half of the fitted maximal effect.

The assay is described as follows: qHTS of pediatric cancer cell lines to identify multiple opportunities for drug repurposing: Confirmatory screen for LAN-5 cells (AID 1347113). Further: nearly all actives have a fitted effect of over 65% in size. Conditions: LAN-5 neuroblastoma cell viability; series mostly up to 45.9 µM. An excerpt: Drug repurposing or repositioning has been offered as a strategy for drug development in oncology programs. This approach has special potential for childhood cancers and other rare or orphan diseases, where the expected return on new drug development has been a disincentive to pharmaceuticals.
In this project we exploit the poly-pharmacology of drugs to discover new indications via phenotypic screening of a panel of 19 well-characterized cell lines derived from solid tumors seen in children and adolescents. The goal is to identify approved drugs with previously unrecognized anticancer properties that has the potential to reveal new mechanisms and biological processes involved in carcinogenesis or drug resistance. We employed a titration-based paradigm (quantitative high-throughput screening or qHTS), where all compounds were tested at multiple concentrations for their effect on cell viability. Concentration-response curves (CRCs) were derived directly from the primary screen, and both potency and efficacy values were used to identify compounds with robust bioactivity profiles. We screened the NIH Chemical Genomics Center (NCGC) Pharmaceutical Collection (NPC) and Mechanism Interrogation Plate (MIPE) small molecule collections of approved and investigational compounds against these cell lines; and measured metabolically active cells after 48 hours of compound treatment as a proxy for cell viability.
Assay Submitter: Nathalia J. Martinez, National Center for Advancing Translational Sciences, National Institutes of Health, Rockville, MD, USA; email: natalia.martinez@nih.gov
[1] Shen, M et al. Quantitative high-throughput phenotypic screening of pediatric cancer cell lines identifies multiple opportunities for drug repurposing. Oncotarget 2017 Dec 19;9(4):4758-4772. PMID 29435139.
The cells were obtained from University of North Carolina (UNC), Pediatric Preclinical Testing Program (PPT), and Coriell Institute (CI).
qHTS cell viability assay:
Cells were assayed in growth media at a density of 500-1,000 cells/well. Five microliters of cells were dispensed into 1,536-well, white, solid-bottom, TC-treated plates (Greiner Bio One) using a multidrop dispenser and incubated at 37 degrees C, 5% CO2, under a humidified atmosphere for 5 hours. Twenty-three nanoliters of compounds and controls (neutral control DMSO or positive control bortezomib at final concentration of 2.3 µM) were subsequently transferred by Kalypsys pintool. For primary screens, the MIPE collection was tested at 11-point dilutions (final concentrations range from 0.78 nM to 46 µM) and the NPC collection at 8-point dilutions (final concentrations range from 0.59 nM to 46 µM). Compounds tested in follow-up screens were assayed at 11-point dilutions. Cells were incubated for 48 hours, followed by addition of 3 µL of CellTiter-Glo (Promega). After a 15 min incubation at room temperature, samples were analyzed for luminescence intensity using a ViewLux High-throughput CCD imager equipped with clear filters.
(In general: Quantitative high-throughput screening tests each substance at several concentrations.)
As for `CCCCCCCCC(=O)NCc1ccc(O)c(OC)c1`, the Potency result is “inactive”.
Turning to `CC1Sc2c(C(=O)O)c(=O)c3cc(F)c(N4CCNCC4)cc3n21` (stereo not drawn), the Potency entry was “inactive”.
The result for `C[C@@H]1O[C@@H](O[C@@H]2C=C3CC[C@@H]4[C@H](CC[C@]5(C)[C@@H](c6ccc(=O)oc6)CC[C@]45O)[C@@]3(C)CC2)[C@H](O)[C@H](O)[C@H]1O` reads 58.5 nM (active); that for `CN1[C@@H]2CC[C@H]1CC(OC(=O)c1cc(Cl)cc(Cl)c1)C2` (stereo partly drawn), “inactive”.
The result for `ClC1=C(Cl)C2(Cl)C(CBr)CC1(Cl)C2(Cl)Cl` (stereo not drawn) reads “inactive”.
On to `O=C(O)Cc1ccccc1`, for which the Potency result is “inactive”.
The result for `Cc1ccc([N+](=O)[O-])[c]2c1[O][Hg]2` reads 2930 nM (active).
Next, `CC[n+]1c(-c2ccccc2)c2cc(N)ccc2c2ccc(N)cc21`: 928 nM (active); `CCc1ccc(C2CCNCC2)cc1`: “inactive”.
Next, `CCCCCCCCCCCC[N+](C)(C)CCOc1ccccc1`: 14700 nM (active); `COc1ccc2c(C(=O)c3ccc(Cl)cc3)c(C)n(CC(=O)O)c2c1`: “inactive”.
For `C[C@@H]1C[C@@H]([C@H](O)CC2CC(=O)NC(=O)C2)C(=O)[C@@H](C)C1`, the Potency is 928 nM (active) and 2.61 µM (active).
Regarding `CN(C)C(=S)SSC(=S)N(C)C`, the Potency is 185 nM (active).
